± gives the standard deviation of the averaged measurements.
Key:
Conditions in all cases: concentration: 10 µM; 24 h
HCC1569 [1] = test: cell number relative to DMSO (% of DMSO); higher = more cells (less growth inhibition / toxicity)
In short: (§1)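 HCC1569 and TDF cells were seeded at 800 per well in 384-well plates in RPMI with 10% FBS and treated with compounds at 10 µM for 24 h at 37 °C, in triplicate. After fixation in 3.7% formaldehyde, cells were stained with a rabbit anti-H1.0 antibody, an AlexaFluor 647 secondary and DAPI, and six fields per well were imaged at ×10. H1.0 nuclear intensity or cell number is given as percent of the plate control, using the median of replicates, with HCC1569 values smoothed for positional effects.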

TDF [2] = test: as above
In short: as §1

TDF [3] = test: H1.0 immunofluorescence intensity relative to DMSO (% of DMSO); higher = stronger H1.0 induction, active = 120 or more
In short: as §1

HCC1569 [4] = test: H1.0 immunofluorescence intensity relative to DMSO (% of DMSO); higher = stronger H1.0 induction, active = 140 or more
In short: as §1
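For H1.0 immunofluorescence intensity relative to DMSO in this document: TDF is a line of transformed human dermal fibroblasts of mesenchymal origin.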
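For cell number relative to DMSO in this document: TDF denotes transformed human dermal fibroblasts of mesenchymal origin.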

| Structure (SMILES) | cell number (HCC1569 [1]) | cell number (TDF [2]) | H1.0 immunofluorescence intensity (TDF [3]) | H1.0 immunofluorescence intensity (HCC1569 [4]) |
| --- | --- | --- | --- | --- |
| Cl.c1ccc(-n2c(C3=NCCN3)cc3ccccc32)cc1 | 98.8 | 92.4 | 105 (inactive) | 101 (inactive) |
| CC(C)NCC(O)COc1ccc(CCOCC2CC2)cc1.Cl (stereo not given) [Betaxolol.HCl] | 103 | 98 | 90.4 (inactive) | 102 (inactive) |
| Cl.NC12CC3CC(CC(C3)C1)C2 [Amantadine.HCl] | 103 | 103 | 92.2 (inactive) | 99 (inactive) |
| CC(CN(C)C)CN1c2ccccc2CCc2ccccc21.O=C(O)C=CC(=O)O (stereo not given) [Trimipramine maleate] | 106 | 106 | 102 (inactive) | 109 (inactive) |
| COc1cc(C(=O)OCCCCN=C(N)N)cc(OC)c1O | 103 | 95.8 | 102 (inactive) | 104 (inactive) |
| COc1cc2c(c(OC)c1OC)-c1c(cc3c(c1OC)OCO3)C[C@H](C)[C@@](C)(O)C2 | 97.6 | 95.4 | 96.3 (inactive) | 101 (inactive) |
| O=C(Nc1cccc(Cl)c1)Nc1ncc(CCNc2ncnc3ccsc23)s1 | 66.1 | 42.9 | 103 (inactive) | 178 (active) |
| CCCCCC(O)C=CC=CCC=CCCCCCCC(=O)O (stereo not given) | 99.9 | 104 | 99.2 (inactive) | 94.6 (inactive) |
| CC(OC(=O)c1ccc(F)cc1F)C(=O)N(C)C1CCS(=O)(=O)C1 (stereo not given) [Cdk2/9 Inhibitor] | 48.9 | 29.1 | 110 (inactive) | 139 (inactive) |
| CCN(CC)CC#CCOC(=O)C(O)(c1ccccc1)C1CCCCC1.Cl (stereo not given) [Oxybutynin Chloride] | 101 | 101 | 94.5 (inactive) | 97.4 (inactive) |
| COC(=O)c1ccccc1O [Methyl salicylate] | 100 | 104 | 92.2 (inactive) | 113 (inactive) |
| O=C(CCCN1CCC(O)(c2cccc(C(F)(F)F)c2)CC1)c1ccc(F)cc1 [Trifluperidol] | 100 | 95.7 | 97.3 (inactive) | 102 (inactive) |
| C=C1CCC2C(C)(CO)C(O)CCC2(C)C1CC=C1C(=O)OCC1O (stereo not given) [Andrographolide] | 83.1 | 68.6 | 109 (inactive) | 113 (inactive) |
| CCC(=O)Nc1ccc2ncnc(Nc3cccc(Br)c3)c2c1 | 89.4 | 105 | 93.1 (inactive) | 128 (inactive) |
| CCCCC=CCCCCCCCC(=O)O [9(E)-Tetradecenoic acid] | 98.8 | 106 | 98.8 (inactive) | 98 (inactive) |
| CN1CCN(c2ccc3c(c2)NC(=C2C(=O)N=c4cccc(F)c4=C2N)N3)CC1 | 81.3 | 72.6 | 93.5 (inactive) | 149 (active) |
| N[C@@H](Cc1cc(I)c(Oc2cc(I)c(O)c(I)c2)c(I)c1)C(=O)O [L-thyroxine] | 103 | 89.5 | 97.6 (inactive) | 96.6 (inactive) |
| FC(F)(F)c1ccc(CNc2ccc(Cc3c[nH]c4ncccc34)cn2)cc1 | 75.5 | 74.9 | 108 (inactive) | 139 (inactive) |
| Cl.Cn1ccc2cc3c(cc21)CCN3C(=O)Nc1cccnc1 | 101 | 112 | 87.9 (inactive) | 100 (inactive) |
| CCCCc1c(-c2ccc(OC)cc2)[nH]c2nccnc12 [Aloisine, RP106] | 94.7 | 97.5 | 93.2 (inactive) | 110 (inactive) |
| CCCCCC=CCC=CCCCCCCCC(=O)O [Linoleic acid] | 102 | 101 | 105 (inactive) | 99.3 (inactive) |
| COC(=O)C1=C(C)NC(C)=C(C(=O)OCCN2CCN(C(c3ccccc3)c3ccccc3)CC2)C1c1cccc([N+](=O)[O-])c1 (stereo not given) [Manidipine] | 106 | 109 | 90.4 (inactive) | 111 (inactive) |
| CC(C=CC1=C(C)CCCC1(C)C)=CC=CC(C)=CC(=O)O [Retinoic Acid] | 98.1 ± 2.9 | 109 ± 5.1 | 90.8 (inactive) | 121 (inactive) |
| COc1cccc(-c2cn(-c3ccc(CCN4CCC(O)CC4)cc3)c3ncnc(N)c23)c1 | 45.9 | 53.9 | 127 (active) | 177 (active) |
| Nc1[nH]nc2nc3ccccc3nc12 [Cdk1/5 Inhibitor] | 99.6 | 95.2 | 104 (inactive) | 113 (inactive) |

— the supplement of paper PMC7156485
